Laboratory results as given in PubChem BioAssay (NCATS).
Inconclusive results are not listed. Calls of active or inactive are those of the source. Calls follow the shape of the dose curve; as a rule, active = well fitted inhibition curve with a large enough effect; inconclusive = small, poorly fitted or top-dose-only effect; inactive = flat fitted curve, though single readings scatter.

Legend:
[1] = Drug repurposing screens with cells derived from glioblastoma tumor samples (AID 1345199); conditions: GBM patient neurospheres viability, ATP luminescence, 48 h; also: nearly all actives have a fitted effect of over 40% in size
Procedure, shortened: (§1)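 Primary testing used CD133+ neurospheres from four GBM patients, seven concentrations, 48 h exposure and ATP-based viability; confirmation added three slower-growing patient lines.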

[2] = system: astro; test: as above; conditions: viability, ATP luminescence, 48 h; series mostly up to 45.9 µM
Procedure, shortened: as §1

[3] = at 46.1 µM (top of the series), tumour line C
[4] = at 45.9 µM (top of the series), tumour line B
[5] = at 45.9 µM (top of the series), tumour line D
[6] = at 20 µM (top of the series), tumour line C
[7] = at 21.2 µM (top of the series), tumour line B
% is scaled to controls: 0 for no effect and ±100 for the full control effect; potency is read from the fitted curve at half-maximal effect.

CO[C@H]1C[C@H](O[C@@H]2/C(C)=C/C[C@@H]3C[C@@H](C[C@]4(CC[C@H](C)[C@@H](C5CCCCC5)O4)O3)OC(=O)[C@@H]3C=C(C)/C(=N/O)[C@H]4OC/C(=C\C=C\[C@@H]2C)[C@]43O)O[C@@H](C)[C@@H]1O
inactive: activity, negative = cell killing [1, 3] -8.72% | Potency [2]
active: Potency ([1]; tumour line A) 10 µM | Potency ([1]; tumour line D) 20 µM

CCCCC[C@H](O)/C=C/[C@H]1[C@H](O)CC(=O)[C@@H]1C/C=C\CCCC(=O)O
inactive: activity, negative = cell killing [1, 4] -2.11% | activity, negative = cell killing [1, 5] -17.7% | activity, negative = cell killing [1, 3] -15.8% | Potency [2]

CC(=NCc1ccccc1)c1ccccc1O
inactive: activity, negative = cell killing [1, 4] -12.5% | activity, negative = cell killing [1, 5] -14.9% | activity, negative = cell killing [1, 3] 6.85% | Potency [2]

C[Se]CC[C@H](N)C(=O)O
inactive: activity, negative = cell killing [1, 4] -12.9% | activity, negative = cell killing [1, 5] -0.664% | activity, negative = cell killing [1, 3] -22.8% | Potency [2]

CN1CCN(C(c2ccccc2)c2ccc(Cl)cc2)CC1 (stereo not given)
inactive: activity, negative = cell killing [1, 6] 3.89% | activity, negative = cell killing [1, 7] -16.8% | Potency [2]
active: Potency ([1]; tumour line A) 11.2 µM

C[C@H](NCCc1ccc(O)cc1)[C@H](O)c1ccc(O)cc1
inactive: activity, negative = cell killing [1, 4] -2.5% | activity, negative = cell killing [1, 5] -20.4% | activity, negative = cell killing [1, 3] -12.8% | Potency [2]

C=CC[N@@+]12CC[C@@]34c5ccccc5N5/C=C6/[C@H]7C[C@H]8[C@@]9(CC[N@@+]8(CC=C)C/C7=C/CO)c7ccccc7N(/C=C(/[C@@H](C[C@@H]31)/C(=C\CO)C2)[C@H]54)[C@@H]69
inactive: activity, negative = cell killing [1, 6] -3.52% | activity, negative = cell killing [1, 7] -8.94% | activity, negative = cell killing ([1]; at 21.2 µM (top of the series), tumour line D) 3.96% | Potency [2]

COc1ccc(-c2noc(CC(=O)O)c2-c2ccc(OC)cc2)cc1
inactive: activity, negative = cell killing [1, 4] -13.4% | activity, negative = cell killing [1, 5] -6.66% | activity, negative = cell killing [1, 3] -18% | Potency [2]

COc1cc(S(C)=O)ccc1-c1nc2ncccc2[nH]1 (stereo not given)
inactive: activity, negative = cell killing [1, 4] -1.29% | activity, negative = cell killing [1, 5] -12% | activity, negative = cell killing [1, 3] -12.6% | Potency [2]

S=C1SCN(Cc2ccccc2)CN1Cc1ccccc1
inactive: activity, negative = cell killing [1, 5] -15% | activity, negative = cell killing [1, 3] -9.54% | Potency [2]
active: Potency ([1]; tumour line A) 11.2 µM
